An excerpt weighted towards active compounds, which were near 1.5% of everything screened.
BLM helicase inh: Bloom syndrome helicase (human) inhibition; P54132; recombinant BLM DNA unwinding, fluorescence dequenching; Potency, µM (titrated, usually from 56.1 µM), for inactives: at the top dose activity change, negative = inhibition, most hits filed as inhibitors; 350,000 tested, 0.2% active;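 further: potency means the concentration at half of the fitted maximal effect; plate controls were vehicle for no effect and no enzyme for full effect; nearly all actives have a fitted effect of over 35% in size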
FEN1 inh: human FEN1 inhibition; P39748; Recombinant FEN1 flap cleavage, fluorescence, 15 min; Potency, µM (highest dose often 114 µM), for inactives: at the top dose activity change, negative = inhibition, most hits filed as inhibitors; 390,000 tested, 0.35% active; AID 588795; further: potency means the concentration at half of the fitted maximal effect; nearly all actives have a fitted effect of over 65% in size
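Quantitative HTS format: each compound was titrated, incubated with 10 nM nuclease for 15 min at room temperature, then challenged with flap substrate at 50 nM final. Signal change over 15 min gave concentration–effect curves.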
PI5P4K alpha inh: PI5P4K alpha (human) kinase inhibition | P48426 | PI5P4Kalpha enzyme, ADP-Glo luminescence, 60 min; hits give low values | max response, % | 330,000 tested, 1.2% active; active means max response of -50% or lower; inconclusive means between -30% and -50%; inactive means -30% or higher; further: value at the top dose of about 77 µM
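Human PI5P4Kalpha with substrate in 0.038 M HEPES pH 7.4, 0.28 mM EGTA, 0.1% CHAPS, 5% DMSO; reaction started with 5 microM ATP (final), 60 min at room temperature. ADP formed read by ADP-Glo luminescence.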
RECQ1 helicase: blocks DNA unwinding by human RECQ1 | 240,000 tested, 0.54% active | RECQ1 DNA unwinding, red fluorescence kinetic read | Potency, µM (doses to about 57.3 µM), without a hit: at the top dose activity, negative = inhibition, usual class: inhibitors | AID 2549;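 further: potency means the concentration at half of the fitted maximal effect; plate controls were vehicle for no effect and no enzyme for full effect; nearly all actives have a fitted effect of over 30% in size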
Target sequence (P46063 whole entry, looked up): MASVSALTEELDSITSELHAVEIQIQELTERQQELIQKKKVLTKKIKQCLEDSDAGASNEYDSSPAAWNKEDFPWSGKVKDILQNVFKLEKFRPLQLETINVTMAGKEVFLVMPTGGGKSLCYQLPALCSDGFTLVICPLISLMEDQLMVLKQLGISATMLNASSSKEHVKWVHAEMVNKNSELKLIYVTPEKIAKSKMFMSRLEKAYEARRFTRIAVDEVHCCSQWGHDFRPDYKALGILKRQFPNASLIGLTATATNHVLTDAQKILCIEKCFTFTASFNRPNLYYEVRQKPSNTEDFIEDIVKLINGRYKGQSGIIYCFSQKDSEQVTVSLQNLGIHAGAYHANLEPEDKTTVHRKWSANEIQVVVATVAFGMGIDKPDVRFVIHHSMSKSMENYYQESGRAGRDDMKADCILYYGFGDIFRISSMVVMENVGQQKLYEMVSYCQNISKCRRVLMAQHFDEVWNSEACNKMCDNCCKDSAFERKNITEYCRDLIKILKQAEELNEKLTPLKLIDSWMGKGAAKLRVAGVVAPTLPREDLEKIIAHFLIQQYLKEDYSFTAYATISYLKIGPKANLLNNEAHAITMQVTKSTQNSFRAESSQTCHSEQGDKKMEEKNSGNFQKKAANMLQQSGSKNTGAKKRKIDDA
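50 nM RECQ1T1 preincubated 15 min with compound in Tris pH 8.0 buffer with MgCl2, DTT, Tween-20 and 2.5 ug/ml poly(dI-dC); started with 200 nM TAMRA/BHQ-2 forked duplex and 2 mM ATP. Unwinding read as fluorescence (525/598 nm), two reads 2 h apart.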
APEX1 inh: APE1 (human) endonuclease inhibition; P27695; recombinant APE1, TAMRA/BHQ-2 abasic DNA cleavage fluorescence; Potency, µM (series often up to 65.8 µM), inactives show top-dose activity change, negative = inhibition, hits mostly inhibitors; 350,000 tested, 0.35% active; AID 2517;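 further: potency means the concentration at half of the fitted maximal effect; plate controls were vehicle for no effect and reference inhibitor for full effect; nearly all actives have a fitted effect of over 55% in size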
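Kinetic fluorescence read (525 ex/598 em nm, three reads 60 s apart) of AP-site incision; signal = third minus first read. Enzyme 0.75 nM, dual-labelled THF duplex 50 nM, compound preincubation 15 min RT.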
GCN5L2 inh: inhibitors of human GCN5L2 histone acetyltransferase; Q92830; GCN5L2 HAT assay, ThioGlo1 CoA-SH fluorescence; Potency, µM (doses to about 58.9 µM), without a hit: top-dose activity change, negative = inhibition, usual class: inhibitors; 390,000 tested, 0.21% active; AID 504327; further: potency means the concentration at half of the fitted maximal effect
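qHTS, 1536-well. 20nM enzyme, pH 7.5 HEPES/EDTA/Tween-20 buffer; 15 min compound preinc., RT. Start: 75uM H3(1-25), 70uM AcCoA, 50uM ThioGlo1. Read Ex340/Em540 at t=0 (autofluorescence flag) and t=20 min.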
ADP-Glo counter: ADP-Glo luciferase interference, PI5P4K counter-screen; ADP-Glo detection counter-screen, luciferase luminescence, no enzyme; 1,100 tested, under 10 active; AID 743285; Potency, µM (titrated, usually from 76.9 µM), without a hit: at the highest dose activity change, negative = inhibition, hits mostly inhibitors; shares compounds with PI5P4K alpha inh
Active calls of the source: *; i = inactive; ? = inconclusive; . = no result given; [ ] = remark or other dose. Unless noted, the call rests on the fitted dose curve; in most records, active means well fitted curve in the direction sought with a large enough effect; inconclusive means small, poorly fitted or top-dose-only effect, or another doubt; inactive means no such curve, though single readings can be large; an effect the other way counts as inactive or inconclusive. Unless noted, on the % scale 0 is the no-effect control and ±100 the full control effect.

SMILES | BLM helicase inh | FEN1 inh | PI5P4K alpha inh | RECQ1 helicase | APEX1 inh | GCN5L2 inh | ADP-Glo counter
C[C@H](CCC(=O)O)C1CC[C@H]2C3CC[C@@H]4C[C@H](O)CC[C@]4(C)C3C[C@H](O)[C@]12C (stereo partly drawn) | . | . | . | i | 2% | 12% | .
C=CCNc1oc(-c2ccc(F)cc2)nc1C#N | . | . | . | . | 49% | . | .
CCC1=Nc2cc(C(=O)O)ccc2Sc2ccccc21 | -1% | 12% | -57* | -3% | -3% | -3% | -2%
O=C(NC1CC1)C1CCN(S(=O)(=O)c2cc([N+](=O)[O-])ccc2Cl)CC1 | . | ? | -56* | . | ? | ? | -6%
CCOC(=O)c1c(NS(=O)(=O)c2ccc(Br)cc2)sc2c1CCC2 | . | -21% | -55* | . | . | . | -1%
COC(=O)Nc1ccc(S(=O)(=O)N2CCC(C(=O)N3CCC(C)CC3)CC2)cc1 | -2% | -3% | -80* | 7% | -1% | -2% | 0%
Clc1nc(Nc2ccc(N3CCOCC3)cc2)c2ccccc2n1 | -14% | -19% | 0 | 14% | 0% | 2% | .
Cc1cc(C)c(C)c(S(=O)(=O)N[C@@H](C)C(=O)OCc2cc(=O)n3cc(Br)ccc3n2)c1C | -25% | 6% | -52* | 24% | -2% | -4% | -2%
CCCC[C@H]1CCCO[C@@](C(=O)NCc2cc(C)n(C)n2)(C(F)(F)F)C1 | -3% | -3% | . | i | -7% | . | .
O=c1cc(O)c2c([nH]1)CCC2 | . | 10% | . | . | . | . | .
CNc1c(Br)cc(/C=C2\C=C(C(O)c3cc(Br)c(NC)c(Br)c3)c3ccccc32)cc1Br (stereo not drawn) | . | 15% | . | . | . | . | .
COc1cccc(NC(=O)c2ccc(-c3nc(COc4ccccc4)c(C)o3)cc2)c1 | -1% | 3% | . | . | . | -6% | .
Cc1ccc(-c2csc(Nc3ccc(S(N)(=O)=O)cc3)n2)o1 | -12% | -14% | -65* | i | -3% | -19% | 1%
CC(C)(C)c1csc(NC(=O)c2ccc3nccnc3c2)n1 | -3% | -6% | -52* | i | -1% | -14% | -5%
CC(C)Cn1c(-c2ccccc2Cl)nc2ccccc21 | -2% | 0% | . | . | . | -7% | .
Cc1cccc(C)c1OCC(O)Cn1c2ccccc2c2ccccc21 (stereo not drawn) | -15% | -18% | 26 | -17% | -10% | ? | .
Cc1ccc(CNc2nc(NCc3ccccc3)nc3ccsc23)c(C)c1 | . | . | . | . | . | . | -2%
O=C(Nc1cccc(S(=O)(=O)N2CCOCC2)c1)c1c2c(nc3ccccc13)CCC2 | -18% | -5% | -64* | ? | ? | -21% | -2%
O=C1C(c2cccc(Br)c2)N(CCc2ccccc2)C(=O)CN1C1CCCCC1 (stereo not drawn) | -2% | -1% | . | . | . | 2% | .
COc1ccc(C(=O)NCc2nnc(SC)n2C2CCCCC2)cc1 | 4% | -3% | -54* | 0% | -3% | -1% | 9%
O=C(Nc1cccc(Cl)c1)Nc1nnc(-c2ccncc2)s1 | -8% | -7% | -60* | -14% | -5% | ? | -5%
CCCOCc1cc(CN2CCN(c3cccc(Cl)c3)CC2)c(O)c2ncccc12 | -7% | -11% | . | . | . | -13% | .
CCCCNC(=O)C1(C)CCC(=O)N1c1cc(C(C)(C)C)nn1C (stereo not drawn) | . | . | 4 | . | . | . | 2%
CC[C@]12c3[nH]c4cc(-c5ccco5)ccc4c3CCN1C(=O)[C@@H](CC(=O)NCCC1=CCCCC1)C[C@@H]2C(=O)N1CCN(C(=O)c2ccco2)CC1 | . | -7% | -73* | . | -14% | ? | 1%
O=C(c1ccco1)N1CCN(C(=O)c2cc(-c3ccccc3)nc3ccccc23)CC1 | -1% | -1% | -2 | 0% | -3% | -17% | .
SMILES | BLM helicase inh | FEN1 inh | PI5P4K alpha inh | RECQ1 helicase | APEX1 inh | GCN5L2 inh | ADP-Glo counter
O=C(CSc1nc2[nH]c(=O)cc(O)c2s1)Nc1cc(Cl)cc(Cl)c1 | 1% | -10% | ? | . | -5%[12.4 µM] | -9% | .
O=C(Nn1c(C2CCCCC2)nc2ccccc2c1=O)c1ccc(Cl)c([N+](=O)[O-])c1 | -4% | -15% | 1 | 0% | -8% | -4% | .
CCN(CC)CCCCn1c(-c2ccccc2)nc2c(N(CCOC)CCOC)nc(C)nc21 | 2% | . | . | 0% | -11% | . | .
O=C(/C=C/c1ccc(O)c(O)c1)O[C@@H](C(=O)O)[C@@H](OC(=O)/C=C/c1ccc(O)c(O)c1)C(=O)O | . | . | . | 1% | ? | . | .
CC1CCc2c(sc(NC(=O)c3ccco3)c2C(=O)O)C1 (stereo not drawn) | -1% | -5% | -19 | . | 86% | -8% | .
Cc1cccc(OCC(=O)Nc2cccc(C(=O)Nc3ccccc3C(=O)O)c2)c1 | 3% | -2% | -52* | 5% | -1% | -11% | 5%
COc1cccc(C2CC(=O)N3CN(c4cccc(Cl)c4C)CSC3=C2C#N)c1OC (stereo not drawn) | -4% | -25% | -93* | -3% | -2% | 22µM* | -14%
O=C(O)c1sccc1NC(=O)c1c(Cl)cccc1Cl | -2% | -2% | -55* | . | 41% | 2% | 2%
Cc1onc(-c2c(F)cccc2Cl)c1C(=O)OCC(=O)NCc1ccco1 | -5% | -1% | -51* | -7% | -9% | -5% | -5%
COc1ccc(N(C(=O)C2CSC(=O)C2)C(C(=O)NC(C)(C)C)c2ccncc2)cc1 (stereo not drawn) | -3% | 16% | -78* | i | -1% | ? | 2%
COc1cccc(NC(=O)/C(C#N)=C\c2cn(Cc3ccc(C)cc3)c3ccccc23)c1 | -2% | -6% | . | . | . | -6% | .
O=C(O)Cc1nc(-c2cccnc2)sc1-c1ccc(Br)cc1 | -6% | 1% | -61* | i | -2% | ? | -7%
O=C(NC1CCCCC1)C(c1ccnc2ccccc12)n1c(=O)c(-c2ccco2)nc2ccccc21 (stereo not drawn) | . | . | -78* | . | . | . | -5%
CCn1cc(C(=O)N2CCN(c3cccc(C)c3C)CC2)c(=O)c2ccc(C)nc21 | -3% | -13% | -73* | -4% | 7% | 11% | -7%
Oc1ccccc1C1C=C(c2ccc3c(c2)OCO3)NC(c2cccc(F)c2)N1 (stereo not drawn) | . | 3% | . | . | . | . | .
CC(C)(C)NC(=O)Nc1ccc(Cn2cc(C(F)(F)F)ccc2=O)cc1 | -1% | 0% | -55* | 1% | -3% | -3% | -1%
CCc1nc2ccccc2c(=O)n1NC(=O)c1c(O)c2cccc3c2n(c1=O)CCC3 | -3% | -8% | 1 | 5% | 5% | . | .
O=C1Nc2ccccc2SC1c1ccccc1 (stereo not drawn) | -14% | 16% | 4 | . | 3% | -8% | .
COc1ccc2c(CC(=O)N3CCN(S(=O)(=O)c4ccc(F)cc4)CC3)coc2c1 | . | -10% | -53* | . | -10% | -8% | 2%
O=S(=O)(Nc1cccc2cccnc12)c1cccs1 | . | -14% | . | . | . | . | .
CCN1CCN(Cc2ccc(NC(=O)c3ccc(C)c(NC(=O)c4cc(-c5ccc(Br)cc5)n[nH]4)c3)cc2C(F)(F)F)CC1 | -4% | -1% | -57* | -2% | 4% | -4% | 0%
NC(=O)c1ccc(-n2c(CCC(=O)O)ccc2-c2cccs2)cc1 | 4% | -3% | -80* | -1% | 35% | ? | 2%

Assay outcomes (PubChem BioAssay)
